According to PubChem BioAssay (EPA / NIEHS):
Results filed as inconclusive are left out. Activity calls are given as the source filed them. Rule for the calls: active = hit-call score of the fitted dose curve at least 0.9, where 1 is the maximum; inconclusive = response in the unintended direction; inactive = score below 0.9.

The molecules below were run against human Thyroid Receptor Alpha (TRa), THRA (gene 7067) (UniProt P10827) (assay: NVS_NR_hTRa_Antagonist: NovaScreen (NVS) Nuclear Receptor Binding Assay for human Thyroid Receptor Alpha Antagonism (TRa) (AID 2283362);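 note: activity is loss of signal relative to DMSO baseline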).
human Thyroid Receptor Alpha (TRa), THRA (gene 7067), sequence (P10827 whole entry, looked up): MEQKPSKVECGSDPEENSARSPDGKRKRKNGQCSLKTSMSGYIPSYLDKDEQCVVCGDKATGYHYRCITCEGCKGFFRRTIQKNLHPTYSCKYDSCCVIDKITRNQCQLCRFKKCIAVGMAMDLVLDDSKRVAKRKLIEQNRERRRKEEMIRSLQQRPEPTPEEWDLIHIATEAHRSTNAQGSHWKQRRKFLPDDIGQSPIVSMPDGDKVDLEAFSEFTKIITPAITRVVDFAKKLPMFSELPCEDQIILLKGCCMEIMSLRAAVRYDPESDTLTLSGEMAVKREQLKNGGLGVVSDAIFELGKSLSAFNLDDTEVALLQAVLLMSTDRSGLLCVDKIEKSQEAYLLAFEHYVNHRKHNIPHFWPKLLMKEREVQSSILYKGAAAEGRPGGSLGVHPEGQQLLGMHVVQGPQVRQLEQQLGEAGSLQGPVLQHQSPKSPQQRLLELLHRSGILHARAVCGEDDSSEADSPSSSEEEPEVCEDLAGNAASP
Outline: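 AlphaLISA chemiluminescent immunoassay readout, taken 1 h post-dosing in a cell-free system with extracted protein. Activity was scored as signal loss against DMSO negative control, from duplicate single-concentration (25 uM) testing followed by concentration-response follow-up.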
For `Clc1ccc(COC(Cn2ccnc2)c2ccc(Cl)cc2Cl)cc1` (configuration not stated), the outcome was “inactive”. For `CC(C)(c1ccccc1)c1ccc(O)c(C(C)(C)c2ccccc2)c1`, the outcome was “inactive”. With `NNC(=S)NN` the AC50 was 25.4 µM (active). For `Clc1ccc(C2(Cn3cncn3)CC(Br)CO2)c(Cl)c1` (configuration not stated), the outcome was “inactive”.

What follows are molecules tested against Glucocorticoid receptor (Homo sapiens) (UniProt P04150) (assay: NVS_NR_hGR: NovaScreen (NVS) Nuclear Receptor Binding Assay for human Glucocorticoid Receptor (GR) (AID 2283363);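 for AC50: activity is loss of specific radioligand binding signal relative to DMSO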).
Glucocorticoid receptor (Homo sapiens), sequence (P04150 whole entry, looked up): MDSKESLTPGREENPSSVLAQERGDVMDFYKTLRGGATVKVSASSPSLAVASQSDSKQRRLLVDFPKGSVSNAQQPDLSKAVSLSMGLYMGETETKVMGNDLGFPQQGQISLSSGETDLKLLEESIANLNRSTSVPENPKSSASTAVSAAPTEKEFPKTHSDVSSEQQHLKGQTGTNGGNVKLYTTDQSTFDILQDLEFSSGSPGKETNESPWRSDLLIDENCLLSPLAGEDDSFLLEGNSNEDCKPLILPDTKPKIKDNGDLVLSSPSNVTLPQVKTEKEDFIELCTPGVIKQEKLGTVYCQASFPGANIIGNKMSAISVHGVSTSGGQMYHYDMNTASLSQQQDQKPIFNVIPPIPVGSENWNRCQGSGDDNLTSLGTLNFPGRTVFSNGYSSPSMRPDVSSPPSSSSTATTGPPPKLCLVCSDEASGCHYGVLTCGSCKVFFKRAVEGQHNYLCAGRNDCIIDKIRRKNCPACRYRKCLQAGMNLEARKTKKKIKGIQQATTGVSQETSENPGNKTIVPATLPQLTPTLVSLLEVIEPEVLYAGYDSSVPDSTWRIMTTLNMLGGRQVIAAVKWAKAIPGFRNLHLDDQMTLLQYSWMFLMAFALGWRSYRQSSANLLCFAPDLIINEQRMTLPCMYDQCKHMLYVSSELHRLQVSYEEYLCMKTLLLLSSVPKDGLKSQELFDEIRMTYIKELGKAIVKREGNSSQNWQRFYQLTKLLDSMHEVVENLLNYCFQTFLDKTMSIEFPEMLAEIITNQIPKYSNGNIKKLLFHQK
Outline: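 Filter scintillation readout of tritiated/iodinated radioligand displaced by test chemical; cell-free extracted protein; 16 h. DMSO = negative control/baseline. Duplicate single-point 25 uM screen, then concentration-response on actives.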
With `Clc1ccc(COC(Cn2ccnc2)c2ccc(Cl)cc2Cl)cc1` (configuration not stated) the AC50 was 2.3 µM (active). In the case of `Cn1sc(Cl)cc1=O`, the outcome is reported as “inactive”. For `C=C(C)C(=O)[O][Sn]([CH2]CCC)([CH2]CCC)[CH2]CCC`, the AC50 was 1.15 µM (active). For `Clc1ccc(C2(Cn3cncn3)CC(Br)CO2)c(Cl)c1` (configuration not stated), the AC50 was 6.23 µM (active). For `CC(C)C1CCC(Cc2ccc(Cl)cc2)C1(O)Cn1cncn1` (configuration not stated), the AC50 was 5.7 µM (active).

The molecules below were run against Nuclear receptor subfamily 1 group I member 2 (Homo sapiens) (UniProt O75469) (assay: NVS_NR_hPXR: NovaScreen (NVS) Nuclear Receptor Binding Assay for human Pregnane X Receptor (PXR) (AID 2283365);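 note: a drop in FRET signal versus DMSO baseline means the compound binds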).
Nuclear receptor subfamily 1 group I member 2 (Homo sapiens), sequence (O75469 whole entry, looked up): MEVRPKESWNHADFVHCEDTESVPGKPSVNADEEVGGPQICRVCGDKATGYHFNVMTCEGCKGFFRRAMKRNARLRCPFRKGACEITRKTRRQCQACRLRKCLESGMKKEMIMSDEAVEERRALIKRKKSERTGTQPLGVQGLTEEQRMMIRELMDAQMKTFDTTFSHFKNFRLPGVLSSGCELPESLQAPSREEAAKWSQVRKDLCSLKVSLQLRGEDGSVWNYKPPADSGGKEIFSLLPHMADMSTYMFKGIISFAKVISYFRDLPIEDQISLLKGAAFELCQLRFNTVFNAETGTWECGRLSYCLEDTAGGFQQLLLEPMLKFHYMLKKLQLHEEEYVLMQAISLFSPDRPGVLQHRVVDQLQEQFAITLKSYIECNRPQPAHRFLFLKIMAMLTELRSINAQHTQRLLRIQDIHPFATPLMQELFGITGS
Outline: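 TR-FRET signal read at 2 h in a cell-free human PXR binding format. DMSO served as negative control and baseline; activity scored as signal loss. Single-concentration duplicate screen (25 uM), then concentration-response follow-up.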
In the case of `CCOP(=S)(OCC)Oc1nc(Cl)c(Cl)cc1Cl`, the outcome is reported as “inactive”. For `Clc1ccc(COC(Cn2ccnc2)c2ccc(Cl)cc2Cl)cc1` (configuration not stated), the AC50 was 9.83 µM (active). In the case of `C=C(C)C(=O)[O][Sn]([CH2]CCC)([CH2]CCC)[CH2]CCC`, the outcome is reported as “inactive”. For `CC(C)(c1ccccc1)c1ccc(O)c(C(C)(C)c2ccccc2)c1`, the outcome was “inactive”. In the case of `C=CC#N`, the outcome is reported as “inactive”. With `Fc1ccc(C2(Cn3cncn3)OC2c2ccccc2Cl)cc1` (configuration not stated) the outcome was “inactive”. `CC(C#N)CCC#N` (configuration not stated) was tested, and the outcome was “inactive”. `NNC(=S)NN` was tested, and the outcome was “inactive”. For `CCOP(=S)(OCC)SCSP(=S)(OCC)OCC`, the outcome was “inactive”. For `Clc1ccc(C2(Cn3cncn3)CC(Br)CO2)c(Cl)c1` (configuration not stated), the AC50 was 19.8 µM (active). `C[C@H]1CCCC(=O)CCC/C=C/c2cc(O)cc(O)c2C(=O)O1` was tested, and the AC50 was 0.969 µM (active). With `CC(=O)[O][Hg][c]1ccccc1` the AC50 was 5.37 µM (active). With `CC1(C)Cc2cccc(O)c2O1` the outcome was “inactive”.
